This is a sample that favours compounds with a hit; in the whole collection about 19% have one here.
HT1080 IDH1KD tx: toxicity to HT-1080 IDH1 knockdown cells (counter line); Potency, µM (titrated, usually from 46.1 µM), most hits filed as cytotoxic; 2% of 360,000 active; HT-1080 IDH1 knockdown viability, ATP luminescence, 48 h
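% activity derives from luminescence (CellTiter-Glo), normalised to DMSO and no-cell wells. HT-1080-IDH1KD cells, 750/well, had 48 h compound exposure at 37 °C.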
IL1B secr inh: inflammasome signaling inhibition, IL-1 beta readout; THP-1 LPS/ATP IL-1B secretion, AlphaLISA, 16 h; hits give low values; activity change, % at 57.5 µM; 4.7% of 360,000 active; AID 743279; in the data active = activity change below about -50%; inconclusive = mostly about -30% to -49%
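THP-1 cells pretreated 1 hr with compounds (up to 57.5 uM final), then stimulated with LPS (250 ng/mL final) plus ATP (1.25 mM final); secreted IL-1B measured by AlphaLISA after 16 hr, decreased signal indicating inhibition.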
DT40 TDP1 no CPT: qHTS for Inhibitors of human tyrosyl-DNA phosphodiesterase 1 (TDP1): qHTS in cells in absence of CPT; Potency, µM (highest dose often 46.2 µM), actives largely listed as inhibitors; 15% of 420,000 active; DT40 Tdp1-/- hTDP1 cells, no CPT, ATP luminescence, 48 h; note: nearly all actives have a fitted effect of over 55% in size
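Readout: luminescence from CellTiter-Glo after 30 min in the dark at RT. Cells: DT40 Tdp1-/- with stable hTDP1, 400/well. Exposure: compounds alone, ≥48 hr, 37 °C.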
TDP1 cell CPT: DT40-hTDP1 cell growth loss with CPT | 12% of 420,000 active | chicken DT40 Tdp1-/-;hTDP1 cells + 20 nM CPT, ATP luminescence, 48 h | Potency, µM (titrated, usually from 46.2 µM), usual class: inhibitors; note: nearly all actives have a fitted effect of over 55% in size
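Cell growth measured by CellTiter-Glo luminescence after a minimum 48 h, 37 C compound exposure with 20 nM CPT in Tdp1-knockout DT40 cells stably expressing hTDP1, seeded 400/well; qHTS titration format.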
HT1080-NT tox: kills 2HG-producing HT-1080-NT fibrosarcoma cells; HT-1080-NT fibrosarcoma viability, CellTiter-Glo ATP luminescence, 48 h; Potency, µM (series often up to 46.1 µM), actives largely listed as cytotoxic; 1.6% of 360,000 active; AID 686970;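 note: NT is the 2HG producing partner of a matched IDH1 knockdown line; nearly all actives have a fitted effect of over 55% in size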
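Toxicity toward the 2HG-producing NT line was scored as %Activity, normalised to DMSO and no-cell wells, from CellTiter-Glo luminescence after 48 hours' treatment.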
Each line names hits and unclear results; the compound was inactive in the other large screens. Unless noted, calls come from the whole dose curve; as a rule, active = well fitted curve in the direction sought with a large enough effect; inconclusive = small, poorly fitted or top-dose-only effect, or another doubt; inactive = no such curve, though single readings can be large; an effect the other way counts as inactive or inconclusive.

C=CCn1c(O)c(C(C)=NCCC(c2ccccc2)c2ccccc2)c(=O)[nH]c1=O	DT40 TDP1 no CPT 16.4µM, TDP1 cell CPT 20.6µM
CCC(=NCc1cccnc1)c1c(O)n(C2CCCCC2)c(=O)[nH]c1=O	DT40 TDP1 no CPT inconclusive, TDP1 cell CPT inconclusive
CCOc1cc2c(cc1OCC)-n1cccc1C(c1ccccc1O)NC2 (stereo not drawn)	HT1080 IDH1KD tx inconclusive, DT40 TDP1 no CPT inconclusive, TDP1 cell CPT 23µM, HT1080-NT tox inconclusive
CC(=O)O[C@@]12CO[C@@H]1C[C@H](O)[C@@]1(C)C(=O)[C@H](O)C3=C(C)[C@@H](OC(=O)[C@H](O)[C@@H](NC(=O)c4ccccc4)c4ccccc4)C[C@@](O)([C@@H](OC(=O)c4ccccc4)C12)C3(C)C (stereo partly drawn)	HT1080 IDH1KD tx inconclusive, DT40 TDP1 no CPT 0.21µM, TDP1 cell CPT 0.033µM, HT1080-NT tox 0.0073µM
CCOC(=O)c1cc2ccccc2n1C1CCN(Cc2ccccc2)CC1	HT1080 IDH1KD tx inconclusive, DT40 TDP1 no CPT 16µM, TDP1 cell CPT inconclusive, HT1080-NT tox inconclusive
NC1C[C@H]1c1ccccc1 (stereo partly drawn)	none (no result: HT1080 IDH1KD tx, IL1B secr inh, HT1080-NT tox)
O=C(Nc1ccc(Cl)c(Cl)c1)c1ccco1	IL1B secr inh inconclusive
COc1cccc(OC)c1CN1CCCC(C(=O)c2cccc(Cl)c2)C1 (stereo not drawn)	IL1B secr inh inconclusive, DT40 TDP1 no CPT inconclusive, TDP1 cell CPT 18µM
Cc1ccccc1Cc1c(C)nc2nc(SCC(=O)N3CCC4(CC3)OCCO4)nn2c1C	none
CN(C)S(=O)(=O)c1ccc(C(=O)NNc2nc(-c3ccccc3)c3cc(Br)ccc3n2)cc1	IL1B secr inh -60.4, DT40 TDP1 no CPT inconclusive, TDP1 cell CPT inconclusive
CCOc1cc2c(cc1OCC)-n1cccc1C(c1ccc(OC)cc1)NC2 (stereo not drawn)	IL1B secr inh -63.0, DT40 TDP1 no CPT 18.4µM, TDP1 cell CPT inconclusive
CCn1cc2nc(SCc3cccc(C(F)(F)F)c3)n(Cc3ccc(OC)cc3)c(=O)c2n1	DT40 TDP1 no CPT 14.6µM, TDP1 cell CPT 20.6µM (no result: HT1080 IDH1KD tx, IL1B secr inh, HT1080-NT tox)
NC(=O)[C@@H]1CCCN1C(=O)[C@H](Cc1ccccc1)NC(=O)[C@@H]1CCCN1C(=O)[C@@H](N)Cc1ccc(O)cc1	none (no result: HT1080 IDH1KD tx, IL1B secr inh, HT1080-NT tox)
CCOc1cc2c(cc1OCC)-n1cccc1C(c1c(O)cccc1OC)NC2 (stereo not drawn)	HT1080 IDH1KD tx 21µM, IL1B secr inh -68, DT40 TDP1 no CPT 10µM, TDP1 cell CPT 13µM, HT1080-NT tox 21µM
O=C(NCCc1ccc(Cl)cc1)c1ccc(Nc2nc3ccccc3n3nnnc23)cc1	DT40 TDP1 no CPT 10µM, TDP1 cell CPT inconclusive (no result: HT1080 IDH1KD tx, IL1B secr inh, HT1080-NT tox)
COc1ccc(/C=N\NC(=O)c2cccc(F)c2)cc1COc1ccccc1	HT1080 IDH1KD tx 0.581µM, DT40 TDP1 no CPT 0.651µM, TDP1 cell CPT 0.82µM, HT1080-NT tox 1.16µM
O=[N+]([O-])c1ccc(N(CCO)CCO)c2c1no[n+]2[O-]	HT1080 IDH1KD tx 5.8µM, IL1B secr inh -103, DT40 TDP1 no CPT 0.16µM, TDP1 cell CPT 0.092µM, HT1080-NT tox 8.2µM
CCOc1cc2c(cc1OCC)-n1cccc1C(c1ccc(F)cc1)NC2 (stereo not drawn)	DT40 TDP1 no CPT inconclusive, TDP1 cell CPT inconclusive
O=[N+]([O-])c1ccc(OP(=O)(O)Oc2ccc([N+](=O)[O-])cc2)cc1	none
CCC(=O)c1c(O)n(C2CCCCCC2)c(=O)[nH]c1=O	HT1080 IDH1KD tx inconclusive, DT40 TDP1 no CPT 16.4µM, TDP1 cell CPT 6.51µM
Cc1cc2oc(=O)cc(-c3ccccc3)c2c(C)c1-c1ccc(CO)cc1	DT40 TDP1 no CPT 18.4µM, TDP1 cell CPT 18.4µM
COc1ccccc1CN1CCCC(C(=O)c2ccccc2OC)C1 (stereo not drawn)	DT40 TDP1 no CPT inconclusive, TDP1 cell CPT 8.2µM
CCOc1cc2c(cc1OCC)-n1cccc1C(c1ccc(C(C)C)cc1)NC2 (stereo not drawn)	HT1080 IDH1KD tx 20.6µM, IL1B secr inh -94.1, DT40 TDP1 no CPT 7.31µM, TDP1 cell CPT 8.2µM, HT1080-NT tox 16.4µM
CCOc1cc2c(cc1OCC)-n1cccc1C(c1ccc(OC)c(OC)c1)NC2 (stereo not drawn)	IL1B secr inh inconclusive, DT40 TDP1 no CPT inconclusive, TDP1 cell CPT inconclusive
CCN1C(=O)N(CC)C(=O)C2(Cc3ccccc3N3CCN(c4ccccc4)CC32)C1=O (stereo not drawn)	none
COc1ccc(C2CC(c3c(O)n(CCc4ccccc4)c(=O)[nH]c3=O)=NN2)cc1OC (stereo not drawn)	none
Cc1cc(C)cc(NC(=O)CSc2oc(-c3cccs3)nc2S(=O)(=O)c2ccc(Br)cc2)c1	DT40 TDP1 no CPT 6.51µM, TDP1 cell CPT 5.8µM (no result: HT1080 IDH1KD tx, IL1B secr inh, HT1080-NT tox)
Nc1ccc2c3c(cccc13)-c1ccccc1-2	HT1080 IDH1KD tx inconclusive, HT1080-NT tox inconclusive
Cc1cc(=O)oc2cc(OCC(=O)N3CCC(C(=O)O)(c4ccccc4)CC3)ccc12	none
N=C1c2ccccc2CN1NC(=O)c1ccc(Cl)cc1	DT40 TDP1 no CPT inconclusive
COc1cccc(Oc2c(C)oc3cc(OC(=O)N(C)C)ccc3c2=O)c1	TDP1 cell CPT inconclusive
Cc1nc2ccccc2n1C1CCN(Cc2nnnn2CCc2ccccc2)CC1	IL1B secr inh inconclusive, DT40 TDP1 no CPT inconclusive, TDP1 cell CPT inconclusive
CCCOC(=O)c1c(C)oc2c1cc(NS(=O)(=O)c1ccc(OCC)cc1)c1ccccc12	DT40 TDP1 no CPT 1µM, TDP1 cell CPT 1.5µM (no result: HT1080 IDH1KD tx, IL1B secr inh, HT1080-NT tox)
CC[C@H]1CN2CCC1C[C@@H]2[C@H](O)c1ccnc2ccc(OC)cc12 (stereo partly drawn)	DT40 TDP1 no CPT inconclusive, TDP1 cell CPT inconclusive
CCOC(=O)c1c(-c2ccc(OC)cc2)oc2ccc(OC(=O)N(C)C)cc12	HT1080 IDH1KD tx inconclusive, DT40 TDP1 no CPT 18.4µM, TDP1 cell CPT inconclusive, HT1080-NT tox inconclusive
COC1/C=C/C=C(\C)Cc2cc(O)c(Cl)c(c2)N(C)C(=O)CC(OC(=O)C(C)C)C2(C)OC2C(C)C2CC1(O)NC(=O)O2 (stereo not drawn)	HT1080 IDH1KD tx inconclusive, DT40 TDP1 no CPT 0.146µM, TDP1 cell CPT 0.0164µM, HT1080-NT tox 0.0092µM
CN(C)CCNC(=O)c1cccn(Cc2cccc(C(F)(F)F)c2)c1=O	DT40 TDP1 no CPT inconclusive, TDP1 cell CPT 23.1µM
CCOc1cc2c(cc1OCC)-n1cccc1C(c1ccc(F)c(OC)c1)NC2 (stereo not drawn)	IL1B secr inh inconclusive, DT40 TDP1 no CPT inconclusive, TDP1 cell CPT inconclusive
CCOC(=O)c1cnc(SCc2ccc(Cl)c(Cl)c2)nc1N1CC1	HT1080 IDH1KD tx 9.2µM, DT40 TDP1 no CPT 0.82µM, TDP1 cell CPT 0.581µM, HT1080-NT tox inconclusive
C[C@@]12CCC(OS(=O)(=O)O)C[C@@H]1CCC1C2CC[C@]2(C)C(=O)CCC12 (stereo partly drawn)	none (no result: HT1080 IDH1KD tx, IL1B secr inh, HT1080-NT tox)
CC(=O)O[C@H]1C(=O)[C@@]2(C)C([C@H](OC(=O)c3ccccc3)[C@]3(O)C[C@H](O)C(C)=C1C3(C)C)[C@]1(OC(C)=O)CO[C@@H]1C[C@H]2O (stereo partly drawn)	DT40 TDP1 no CPT 5.8µM, TDP1 cell CPT 7.3µM
